Measured values taken from the OligoGym collection.

target: SEC11C; test: pooled miR-30 sensor sort-seq; sequence = guide strand; conditions: shRNA
Also: reference of the scale not given here.

How did the sensor-assay potency score (higher = more potent) turn out when ATGAACTTTGATTACTCTGTGA was run?
The sensor-assay potency score (higher = more potent) was -0.369.

For TAAAACCTGGTAATAGAGCTGG, which sensor-assay potency score (higher = more potent) is on record?
Its sensor-assay potency score (higher = more potent) is -0.222.

Which sensor-assay potency score (higher = more potent) does the source give for TTACTCTGTGAACTATTGGAAT here?
The sensor-assay potency score (higher = more potent) was -1.07.

With TAGTCATTCATTATTATGGTGA as the sequence, how does the sensor-assay potency score (higher = more potent) read?
Its sensor-assay potency score (higher = more potent) is -0.647.

With TGAACTTTGATTACTCTGTGAA as the sequence, how does the sensor-assay potency score (higher = more potent) read?
The sensor-assay potency score (higher = more potent) was 0.177.

target: SEC22B; test: as above; conditions: shRNA

Which sensor-assay potency score (higher = more potent) does the source give for TTTCCTGAAAATATACACCTAC here?
The sensor-assay potency score (higher = more potent) was 0.224.

How did the sensor-assay potency score (higher = more potent) turn out when TTCTAATACACATCTCTGTGAG was run?
The sensor-assay potency score (higher = more potent) was 0.118.

With TAATATAATTCACTTACCCTAA as the sequence, how does the sensor-assay potency score (higher = more potent) read?
The sensor-assay potency score (higher = more potent) was -0.417.

Which sensor-assay potency score (higher = more potent) does the source give for TTCATTTTCAGGACATCTCTTT here?
Its sensor-assay potency score (higher = more potent) is 0.0656.

For TCGAGCACAACTGTCAATGTAG, which sensor-assay potency score (higher = more potent) is on record?
Its sensor-assay potency score (higher = more potent) is 0.24.

With TTGGATTCTAATACACATCTCT as the sequence, how does the sensor-assay potency score (higher = more potent) read?
Its sensor-assay potency score (higher = more potent) is 0.391.

With TCTAATACACATCTCTGTGAGC as the sequence, how does the sensor-assay potency score (higher = more potent) read?
Its sensor-assay potency score (higher = more potent) is -0.275.

How did the sensor-assay potency score (higher = more potent) turn out when TCAATGTAGAGCTTCTTGGTTT was run?
Its sensor-assay potency score (higher = more potent) is -0.305.

For TCGTTGTAACACTTCTTCGATA, which sensor-assay potency score (higher = more potent) is on record?
Its sensor-assay potency score (higher = more potent) is -1.15.

TTTCAGGACATCTCTTTTCTTG was tested. Which sensor-assay potency score (higher = more potent) did it give?
Its sensor-assay potency score (higher = more potent) is -0.395.

TAGCCTTTGAATCCAATGCTGA was tested. Which sensor-assay potency score (higher = more potent) did it give?
Its sensor-assay potency score (higher = more potent) is -0.568.
